TDP1 cell noCPT = qHTS for Inhibitors of human tyrosyl-DNA phosphodiesterase 1 (TDP1): qHTS in cells in absence of CPT | DT40 Tdp1-/- hTDP1 cells, no CPT, ATP luminescence, 48 h | Potency, µM (top dose mostly 46.2 µM), without a hit: at the top dose activity change, negative = growth inhibition, most hits filed as inhibitors | hit rate 15% among 420,000 | AID 686978, 2013; also: % is scaled to controls: 0 for no effect and ±100 for the full control effect; nearly all actives have a fitted effect of over 55% in size
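Growth kinetics read by CellTiter-Glo luminescence after ≥48 hr at 37 °C. Cells: DT40 Tdp1-/- stably carrying human TDP1, 400 per well, compound exposure in the absence of CPT (DMSO vehicle).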
DT40 TDP1 CPT = qHTS for Inhibitors of human tyrosyl-DNA phosphodiesterase 1 (TDP1): qHTS in cells in presence of CPT; chicken DT40 Tdp1-/-;hTDP1 cells + 20 nM CPT, ATP luminescence, 48 h; Potency, µM (titrated, usually from 46.2 µM), for the others: top-dose activity change, negative = growth inhibition, hits mostly inhibitors; hit rate 12% among 420,000; also: % is scaled to controls: 0 for no effect and ±100 for the full control effect; nearly all actives have a fitted effect of over 55% in size
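Chicken DT40 Tdp1-/- cells stably complemented with human TDP1 were seeded at 400 cells/well in medium containing 20 nM camptothecin, exposed to pin-transferred compounds, and grown at 37 °C for at least 48 hr. Viability was read as ATP luminescence.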
ATXN2 expr inh = Primary qHTS for Inhibitors of ATXN expression; HEK-293 ATXN2-luciferase reporter, luminescence, 24 h; hit rate 0.72% among 360,000; Potency, µM (titrated, usually from 57 µM), inactives show top-dose activity change, negative = inhibition, hits mostly inhibitors; also: % is scaled to controls: 0 for no effect and ±100 for the full control effect; nearly all actives have a fitted effect of over 55% in size
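qHTS (up to 57 uM final) was run with 24 h compound exposure of reporter cells at 37 °C. Each well was multiplexed: SteadyGlo luminescence measured ATXN2-luciferase expression after a fluorogenic Gly-Phe-AFC viability readout (25 uM final).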
TGFb SMAD3 inh = qHTS for Inhibitors of TGF-b; Potency, µM (series often up to 46.1 µM), for inactives: at the top dose activity, negative = inhibition, actives largely listed as inhibitors; HepG2 CAGA-GFP TGF-b/SMAD3 reporter, GFP fluorescence, 18 h; TGF-beta stimulated, 500 pg/mL final; hit rate 1.2% among 410,000; AID 588855, 2011; also: % is scaled to controls: 0 for no effect and ±100 for the full control effect; nearly all actives have a fitted effect of over 65% in size
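Per well, imaged GFP fluorescence of HEPG2 CAGA-GFP cells gives the signal; cells get compound, then TGF-beta (500 pg/mL final), 18 h at 37 degrees C; %Activity versus -TGF-beta and +DMSO controls.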
ATXN viability = Viability Counterscreen for Primary qHTS for Inhibitors of ATXN expression | hit rate 0.49% among 400,000 | Potency, µM (top dose mostly 56.7 µM), actives largely listed as cytotoxic | S2 cells (HEK-293 line with an ATXN2-luciferase reporter) viability, CellTiter-Fluor protease fluorescence, 24 h; also: nearly all actives have a fitted effect of over 40% in size
HepG2 tox = qHTS for Inhibitors of TGF-b: Cytotox Counterscreen. HepG2 CAGA-GFP viability, ATP luminescence, 18 h. Potency, µM (series often up to 46.1 µM), without a hit: at the top dose activity change, negative = cytotoxicity, usual class: cytotoxic. hit rate 0.76% among 410,000. AID 588856, 2011
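CellTiter-Glo luminescence gave cytotoxicity after 18 hours at 37 degrees C. The cells were HepG2 CAGA-GFP in 1% FBS DMEM, stimulated with 500 pg/mL TGF-beta after compound addition. %Activity was normalised to no-cell wells (complete cell-killing) and DMSO (no toxicity), and curves were fitted and classified.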
The depositor's hits bear a star; i = inactive; ? = inconclusive; / = not tested or not shown; [ ] = remark or other dose. In the library only some 17% were active in any assay of this set; here they are far more common. Calls follow the shape of the dose curve; as a rule, active = well fitted curve in the direction sought with a large enough effect; inconclusive = small, poorly fitted or top-dose-only effect, or another doubt; inactive = no such curve, though single readings can be large; an effect the other way counts as inactive or inconclusive. Potency is read from the fitted curve at half-maximal effect.

SMILES | TDP1 cell noCPT | DT40 TDP1 CPT | ATXN2 expr inh | TGFb SMAD3 inh | ATXN viability | HepG2 tox
Oc1ccc(N=Cc2ccc(OCc3ccccc3)cc2)cc1 | 20.6µM* | 20.6µM* | / | 11.2µM* | ? | -106.4%
O=[N+]([O-])c1cccc(-c2csc(N/N=C/c3cccc(O)c3)n2)c1 | 20.6µM* | ? | ? | 1.2% | ? | -0.8%
COc1ccc(Nc2nc3ccccc3nc2NS(=O)(=O)c2ccc(NC(C)=O)cc2)cc1 | -9.9% | 0.0% | 23.9% | -29.2% | i | 16.1%
Cc1ccc(NC(=O)Nc2ccccc2OCc2cc(=O)n3ccccc3n2)c(Cl)c1 | -20.3% | -7.7% | / | -0.6% | / | 3.3%
Cn1c(SCc2ccc(C#N)cc2)nnc1-c1ccncc1 | -4.4% | -2.1% | / | 14.7% | ? | 1.0%
Cc1ccc(-c2nc3cnccn3c2Nc2c(C)cccc2C)o1 | 10.3µM* | 5.8µM* | -31.5% | ? | / | -24.1%
CCc1nc2ccccc2n1CCC(C)C | 16.4µM* | 25.9µM* | 1.5% | ? | i | -22.2%
CN(Cc1ccccc1)N=Nc1ccccc1 | ? | -30.0% | / | -1.5% | i | -15.4%
O=[N+]([O-])c1ccc2c(c1)Cc1cc(F)ccc1-2 | ? | -4.9% | 0.6% | -6.3% | i | -5.6%
CCOc1ccccc1C(=O)NC(C(=O)NCCc1ccccn1)C(C)C (stereo not drawn) | ? | ? | 1.3% | 2.7% | i | -2.0%
COc1cccc(Cn2nnc(C(=O)NCCc3ccc(Cl)cc3)c2N)c1 | ? | ? | -10.9% | ? | i | 17.8µM*
COc1ccc(/C=C(/NC(=O)c2ccc([N+](=O)[O-])cc2)C(=O)NCCCN(C)C)cc1 | -7.4% | 3.7% | -15.1% | 1.3% | i | -1.9%
O=C(NCc1ccncc1)C1Cc2c(-c3ccc(Cl)cc3)ccnc2O1 (stereo not drawn) | ? | ? | -23.2% | 21.3% | i | -0.2%
CCOc1ccc(S(=O)(=O)N(C(=O)c2ccco2)c2cc3sc(=O)oc3c3ccccc23)cc1 | ? | 18.4µM* | ? | ? | ? | -20.4%
COc1cc(CNCCc2ccccc2)cc(Br)c1OCC(=O)Nc1ccccc1C | 25.9µM* | ? | / | ? | 28.2µM* | -116.0%
Cc1cc2ccccn2c1C(=O)c1ccccc1Br | ? | 16.4µM* | -15.4% | ? | i | -12.8%
CN1CCN(c2nc(-c3ccc(Cl)cc3)nc3ccccc23)CC1 | 16.4µM* | ? | -21.4% | -3.4% | / | -24.9%
COc1cccc(-c2nc(S(=O)(=O)c3ccc(Cl)cc3)c(NCc3ccccc3)o2)c1 | ? | ? | / | -0.2% | / | -2.5%
COc1ccc(/C=C\C(=O)NCC(=O)N/N=C/c2cccc(OC)c2O)cc1 | 2.59µM* | 5.8µM* | ? | -5.4% | i | -10.1%
Cn1c(=O)c2[nH]c(N3CCCCC3)nc2n(C)c1=O | 1.0% | 20.6µM* | -28.6% | -5.5% | i | 0.8%
CCc1cccc2c(C(=O)COC(=O)/C=C/c3ccc(O)c(OC)c3)c[nH]c12 | 18.4µM* | ? | -21.7% | ? | i | -2.8%
CCOc1ccccc1CNC(=O)CCc1cn(CC)c2ccccc12 | ? | ? | -13.0% | 0.0% | i | -18.0%
Cc1cc2ccccn2c1C(=O)c1ccc(S(=O)(=O)N(C)C)cc1 | 23.1µM* | 18.4µM* | -20.0%[11.3 µM] | -18.1% | ? | -15.1%
Cc1ccc(OCC(=O)N2CCN(C(=O)c3ccncc3)CC2)cc1 | -4.8% | 8.3% | -19.8% | -6.6% | ? | -22.4%
CCc1ccccc1NC(=O)C1CCCN(S(=O)(=O)c2ccc3[nH]c(=O)ccc3c2)C1 (stereo not drawn) | -26.8% | -22.8% | / | ? | / | -32.5%
SMILES | TDP1 cell noCPT | DT40 TDP1 CPT | ATXN2 expr inh | TGFb SMAD3 inh | ATXN viability | HepG2 tox
Cc1cccc(CC2SC(N)=NC2=O)c1 (stereo not drawn) | 3.1% | 5.9% | 6.0% | 11.2% | i | 2.1%
N#C/C(=N\Nc1cccc(C(F)(F)F)c1)C(=O)c1csc(-c2cccnc2)n1 | 25.9µM* | 16.4µM* | ? | ? | 25.1µM* | -26.3%
Cc1ccc(S(=O)(=O)N(C(=O)c2ccco2)c2cc3sc(=O)oc3c3ccccc23)cc1 | 2.59µM* | 5.17µM* | -35.9% | ? | ? | -36.6%
Cn1nc(C(C)(C)C)cc1C(=O)N1CCCCC1c1cc(C(=O)Nc2ccc3c(c2)OCO3)no1 (stereo not drawn) | 4.61µM* | 18.4µM* | -28.4% | -11.8% | ? | -17.4%
Cc1cccc(-n2c(SCC(=O)N3CCCC3)nc3n[nH]c(C)c3c2=N)c1 | ? | ? | -1.7% | -17.2% | i | 8.6%
CCOc1cc(OCC)cc(C(=O)N2CCC[C@@H]2C(=O)N2CCC[C@H]2C(=O)NCc2ccncc2)c1 | -19.5% | -18.1% | -8.8% | / | i | /
COc1ccc(CNc2nc(-c3ccccc3)nc3ccccc23)cc1OC | ? | -2.6% | -16.6% | 0.0% | ? | 7.9%
COc1ccc(-c2nc3cnc(N4CCOCC4)nc3n(C)c2=O)cc1 | 23.6% | -1.4% | / | / | / | /
COCCNC(=O)Cn1nc(-c2ccc(C)cc2)c2ccccc2c1=O | -0.3% | -5.6% | 6.1% | 0.8% | i | -9.5%
Cc1nnc(N/N=C/c2ccc(-c3ccc(Br)cc3)o2)n1N | ? | ? | -32.6% | ? | / | -104.0%
C=C1C=C(C)n2ncc(C(=O)Nc3ccc(C)cn3)c2N1 | ? | -19.8% | / | / | / | /
Cc1nc2ccccc2n1Cc1ccccc1 | ? | 16.4µM* | / | -28.2% | ? | -19.9%
O=C(Nc1ccccc1C(=O)Nc1ccccc1C(=O)O)c1ccccc1 | 11.6µM* | ? | 33.8% | 0.0% | / | -37.5%
FC(F)(F)c1ccc(Cl)c(-n2c(-c3cc(C4CC4)[nH]n3)n[nH]c2=S)c1 | -1.5% | 2.4% | -16.3% | -12.9% | / | -11.8%
Cc1c(C#N)c(N=CN(C)C)c(C(=O)c2ccc(Br)cc2)n1-c1ccc(Cl)cc1 | ? | 11.2µM* | -20.8% | -9.7% | i | -18.2%
COc1cc(OC)c(C2=NOC(C(=O)NCc3cccs3)C2)cc1Cl (stereo not drawn) | 2.31µM* | 2.31µM* | 6.1% | -7.1% | i | 14.6%
CC1CN(C(=O)c2ccc(COc3ccc(C(C)C)cc3)o2)CC(C)O1 (stereo not drawn) | 20.6µM* | 16.4µM* | 4.5% | -0.2% | i | -27.4%
COc1cc(-c2nc(-c3ccc4c(c3)-c3ccccc3S4(=O)=O)c(-c3ccccc3)[nH]2)cc(OC)c1O | 16.4µM* | 6.51µM* | 3.6% | -15.6% | ? | -23.1%

Screens as filed in PubChem BioAssay.
